Screens from PubChem.
The list is not random: actives were taken first. Their share in the collection is about 12%.
HP1b chromo inh – HP1-beta chromodomain-methylated histone interaction inhibition; Potency, µM (series often up to 114 µM), hits mostly inhibitors; P83916; 0.56% of 390,000 active; AID 540317; AlphaScreen HP1-beta / biotin-H3K9me3 peptide binding; note: nearly all actives have a fitted effect of over 70% in size
Target sequence (P83916 whole entry, looked up): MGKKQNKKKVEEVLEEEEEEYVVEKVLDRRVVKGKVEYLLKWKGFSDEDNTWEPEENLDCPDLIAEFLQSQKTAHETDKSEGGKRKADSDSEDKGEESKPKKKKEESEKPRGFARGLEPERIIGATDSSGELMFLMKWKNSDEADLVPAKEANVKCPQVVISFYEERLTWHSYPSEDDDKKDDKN
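Compound inhibition of the preformed complex between 50 nM HP1-beta and 50 nM biotinylated H3K9me3 peptide was read by AlphaScreen. Buffer was PBS pH 7.4 with 0.01% Tween-20. Incubations ran 30 min at room temperature, with 10 ug/mL donor/acceptor beads.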
BAZ2B block – blocks human BAZ2B. Q9UIF8. AlphaScreen BAZ2B-H3K14Ac peptide displacement. Potency, µM (series often up to 114 µM), usual class: inhibitors. 4.4% of 360,000 active; note: nearly all actives have a fitted effect of over 60% in size
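In this displacement format the biotinylated H3(5-23) peptide acetylated at Lys14 serves as ligand at 50 nM, with BAZ2B at 50 nM in PBS pH 7.4 containing 0.01% Tween-20. Donor and acceptor beads are 10 ug/mL final.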
G9a inh – inhibitors of human histone lysine methyltransferase G9a; 8.8% of 350,000 active; G9a H3K9 monomethylation, AlphaScreen, 2 h; Q96KQ7; Potency, µM (series often up to 102 µM), usual class: inhibitors; note: nearly all actives have a fitted effect of over 75% in size
Target sequence (Q96KQ7 913-1193 limits assumed): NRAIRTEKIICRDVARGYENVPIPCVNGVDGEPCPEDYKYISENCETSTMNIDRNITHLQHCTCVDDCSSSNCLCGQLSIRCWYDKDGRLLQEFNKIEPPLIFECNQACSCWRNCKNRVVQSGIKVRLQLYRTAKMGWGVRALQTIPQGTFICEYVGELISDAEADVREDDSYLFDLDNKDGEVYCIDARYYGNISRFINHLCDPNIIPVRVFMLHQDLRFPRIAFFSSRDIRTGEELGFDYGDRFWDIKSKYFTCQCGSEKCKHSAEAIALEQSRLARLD
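G9a (20 nM) preincubated 15 min RT with compounds, then 500 nM biotinylated H3K9 peptide and 20 uM SAM added; 2 h RT reaction. Monomethyl-H3K9 product detected by AlphaScreen with anti-H3K9me1 antibody, streptavidin donor and anti-rabbit IgG acceptor beads.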
Sfp inh – Sfp phosphopantetheinyl transferase inhibition. Q9F4F7. Biochemical Sfp PPTase activity, qHTS. Potency, µM, actives largely listed as inhibitors. 3.5% of 310,000 active. AID 1490;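 note: the enzyme is Sfp with the accession as filed and its product quenches rhodamine fluorescence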
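Step 1, compound plus 15 nM Sfp-PPTase, 15 min, room temperature. Step 2, add rhodamine-CoA (5 uM) and BHQ-2-YbbR (12.5 uM). Step 3, read 525/598 nm fluorescence at 0 and 30 min.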
JMJD2A Tudor inh – inhibitors of human JMJD2A Tudor domain; O75164; AlphaScreen JMJD2A-Tudor / H3K4me3 peptide binding; Potency, µM (highest dose often 114 µM), hits mostly inhibitors; 4.4% of 390,000 active; note: nearly all actives have a fitted effect of over 50% in size
L3MBTL1 block – inhibitors of human L3MBTL1 | Q9Y468 | AlphaScreen L3MBTL1–H3K9me1 peptide binding | Potency, µM (doses to about 57.1 µM), most hits filed as inhibitors | 0.66% of 230,000 active | AID 485360; note: nearly all actives have a fitted effect of over 60% in size
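Displacement of a biotinylated histone H3(1-15) peptide monomethylated at Lys9 (75 nM) from L3MBTL1 (50 nM) was measured by AlphaScreen after a 30 min room-temperature compound incubation; cefsulodin titration served as intraplate control.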
Numbers stand for hits; n = inactive; u = inconclusive; x = not tested or not shown; [ ] = dose if it differs, or a comment. Calls come from the whole dose curve; as a rule, active = well fitted curve in the direction sought with a large enough effect; inconclusive = small, poorly fitted or top-dose-only effect, or another doubt; inactive = no such curve, though single readings can be large; an effect the other way counts as inactive or inconclusive.

SMILES	HP1b chromo inh	BAZ2B block	G9a inh	Sfp inh	JMJD2A Tudor inh	L3MBTL1 block
CCCCC(C(=O)N/N=C/c1ccccn1)C(=O)N/N=C/c1ccccn1	n	n	u	35.5µM	n	n
CN(Cc1ccccc1)Cc1c(O)ccc2c(=O)c(-c3ccccc3)c(C(F)(F)F)oc12	n	n	n	x	n	x
CCCCN(CC)C(=O)CCCn1c(=O)c2cccn2c2ccccc21	n	u	n	x	n	x
CCOC(=O)c1sc(NC(=O)CSc2nc(-c3ccco3)cc(C(F)(F)F)n2)c(C(=O)OCC)c1C	n	x	x	x	n	x
CCOc1cc(-c2ccc(OC(=O)c3ccc(OC)cc3)c(OC)c2)cc(=O)c2c(C)oc(C)c12	n	u	16µM	x	u	x
Cc1cc(C)c(OCCN2CCOCC2)c(Cl)c1	u	u	32µM	n	28µM	n
CCOc1ccc2nc(NC(=O)CN3CCN(CC)CC3)sc2c1	n	n	45µM	n	n	n
COCCn1nnnc1CN1CCN(c2cccc(C(F)(F)F)c2)CC1	n	79µM	u	n	n[11.4 µM]	u
COCCNc1nc(-c2cc3ccccc3o2)cs1	n	u	u	n	n	n
O=C(CSc1ccc2nnc(-c3cccnc3)n2n1)NCc1ccc2c(c1)OCO2	n	n	u	u	56µM	n
CCOC(=O)c1sc(=S)n(-c2ccccc2)c1SC	n	n	n	n	n	n
CC(=O)Oc1ccc(N2C(=O)C3C(C2=O)C2(C)C=CC3(C)O2)cc1 (stereo not drawn)	x	n	5.6µM	7.9µM	x	n
O=C(Nc1ccc(N2CCOCC2)cc1)c1ccccc1SCC(=O)N1CCCC1	n	n	7.1µM	n	n	n
CC(C)C12CN3CC(C(C)C)(CN(C1)C3c1ccc([N+](=O)[O-])o1)C2=O (stereo not drawn)	n	n	n	n	n	x
Clc1ccccc1-c1nnc2sc(-c3ccc4c(c3)OCO4)nn12	u	n	1.78µM	10µM	u	n
COc1ccc(NCc2ccc(OC)c(Cn3ccnc3)c2)c(OC)c1	u	50µM	11µM	n	40µM	x
O=C(Nc1ccccn1)c1ccc([N+](=O)[O-])o1	n	n	n	n	n	n
COc1ccc(-c2onc3ccc(Br)cc23)cc1	n	n	n	71µM	n	n
Cc1cc(/C=N/n2cnnc2)c(C)n1-c1ccc(OCc2ccccc2F)cc1	u	u	u	n	56µM	n
Cc1ccc(OCC(=O)Nc2cccc(OCc3cc(=O)n4cccc(C)c4n3)c2)cc1C	n	n	n	x	n	x
COc1ccc(CNC(=O)Cn2nc(C)c3c(C)n(-c4ccc(C)cc4)nc3c2=O)cc1OC	n	79µM	x	n	89µM	x
Cc1ccc(CN2CCN(/N=C/C(Br)=C\c3ccccc3)CC2)cc1	n	31.6µM	x	u	u	n
Cc1ccc2oc3c(c(=O)c2c1)C(c1cccc(O)c1)N(Cc1ccccc1Cl)C3=O (stereo not drawn)	n	n	n	x	n	x
Cc1c(Cl)cnc(NC(=O)COC(=O)c2ccc([N+](=O)[O-])s2)c1Cl	n	45µM	25µM	u	50µM	u
O=C(COC(=O)c1ccc2ncsc2c1)NC(=O)c1ccccc1	n	79.4µM	u	n	25.1µM	n
SMILES	HP1b chromo inh	BAZ2B block	G9a inh	Sfp inh	JMJD2A Tudor inh	L3MBTL1 block
C=CCN1C(=O)/C(=C\c2ccc(OC(=O)c3ccco3)c(OC)c2)SC1=S	n	10µM	14µM	n	u	x
Cc1cccc(OCc2nnc(SC(C)C(=O)Nc3ccc(N4CCOCC4)cc3)o2)c1 (stereo not drawn)	n	x	x	x	n	n
COc1ccc(N2CCN(C(=O)CSc3ccccc3)CC2)cc1	n	79µM	u	n	n	x
Nc1ccc2nc(-c3cccc(-c4nc5ccc(N)cc5[nH]4)c3)[nH]c2c1	n	u	22.4µM	n	n	x
Cn1c(SCC(=O)Nc2nccs2)nnc1-c1ccncc1	n	n	n[2.33 µM]	u	u	x
COc1c(-c2ccccc2)oc2c(ccc3occc32)c1=O	n	n	n[12.7 µM]	n	n	n
N#Cc1nc(-c2ccc(COc3ccc(Cl)cc3)o2)oc1N1CCC(C(N)=O)CC1	n	u	8.91µM	x	n	x
CS(=O)(=O)N1CCc2cc(-c3csc(NCC4CCCO4)n3)ccc21 (stereo not drawn)	n	n	5.62µM	50.1µM	n	n
Cc1ccc(NC(=O)CSCC(=O)N(CCC(C)C)c2c(N)n(Cc3ccccc3)c(=O)[nH]c2=O)cc1	n	n	56.2µM	x	n	n
O=C(OCCCc1cc2ccccc2c(=O)o1)c1ccc2c(c1)OCO2	n	n	n[0.501 µM]	x	n	n
Cn1c(Cc2ccccc2)nnc1SCC(=O)c1cccs1	n	n	50.1µM	n	n	x
O=c1c(/C=N/OCc2ccc(Cl)cc2Cl)c[nH]n1-c1cccc(Cl)n1	n	n	n	n	n	n
C/C(CCc1oc2ccc(Cl)cc2c1-c1ccc(C)o1)=N\O	u	u	u	16µM	89µM	n
Cc1nc(-c2ccc(S(=O)(=O)N3CCN(c4cccc(C(F)(F)F)c4)CC3)cc2)co1	n	u	n	x	n	x
Oc1ccc(O)c(/C(=N/Nc2ccccc2)c2ccccc2)c1	x	44.7µM	1.26µM	n	x	x
COc1ccc(CN(C(=O)/C=C/c2ccco2)C2CCS(=O)(=O)C2)cc1OC (stereo not drawn)	n	u	40µM	50µM	n	x
Cc1cc(Br)ccc1NC(=O)c1sc2nc3n(c(=O)c2c1C)CCCC3	n	18µM	13µM	x	79µM	x
Cc1ccc(F)cc1NC(=O)COC(=O)C1CCN(c2ccc(C(F)(F)F)cn2)CC1	n	n	u	x	n	n
Cc1ccc(S(=O)(=O)n2cnc3ccccc32)cc1[N+](=O)[O-]	n	n	n[2.33 µM]	n	n	x
CN(C)c1ccc(N=Nc2nc3ccccc3n2C)cc1	14µM	2.8µM	u	n	10µM	x
COc1ccc(F)cc1S(=O)(=O)n1cc(C)nc1-c1ccccc1	n	n	n	n	22µM	n
CCOc1ccc(N2C(=O)CC(NCCc3c[nH]c4ccccc34)C2=O)cc1 (stereo not drawn)	n	n	u	n	n	n[11.4 µM]
Cc1cc2c(c(=O)n1-c1ccccc1)C1O[C@](c3ccsc3)(Cc3cc(C#N)ccc31)O2	x	u	n[2.33 µM]	n	x	x
CC1(C)Oc2ccc3ccc(=O)oc3c2/C(=C/N)C1=O	n	n	n	n	n	n
Cc1nn(-c2ccc(F)cc2)c(-n2cccc2)c1C(=O)NCCCN1CCN(c2cccc(Cl)c2)CC1	n	u	u	x	u	x
CCN1CCN(C2=C(NS(=O)(=O)c3ccccc3)C(=O)c3ccccc3C2=O)CC1	n	u	n[0.0925 µM]	n	n	x
CCC(CO)Oc1cc(NCc2ccccn2)c2ncn(C(C)C)c2c1 (stereo not drawn)	n	x	x	x	u	n
Cc1cc(OCc2n[nH]c(=S)n2-c2ccccc2)ccc1Cl	n	n	x	n	u	n
Cc1ccnc(NC(=O)/C=C/c2ccccc2Cl)c1	n	n	u	n	n	n
